Compound activity from PubChem.
In the library only some 1.1% were active in any assay of this set; here they are far more common.
gsp antag: gsp mutant antagonism | gsp-mutant cells, cAMP HTRF, 30 min | Potency, µM (titrated, usually from 76.9 µM), inactives show at the highest dose activity change, negative = inhibition, usual class: inhibitors | 340,000 compounds, 0.4% hits | AID 624288; calls by dose curve; cell line not stated here;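 also: intracellular cAMP measured with PDE inhibitor Ro 20-1724 present during compound exposure; potency is read from the fitted curve at half-maximal effect; % is scaled to controls: 0 for no effect and ±100 for the full control effect; nearly all actives have a fitted effect of over 65% in size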
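Cells in G418 medium, seeded 16-24 h, 37C; buffer exchange to DPBS + 1 mM CaCl2, 0.5 mM MgCl2, 0.05% BSA; cpds in DMSO + […] (300 uM stock), 30 min 37C; HTRF cAMP detection.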
Integrin act MD: activates integrin-mediated alleviation for muscular dystrophy | alpha7betagal myoblasts, beta-gal FDG fluorescence, 48 h | Potency, µM (top dose mostly 38.3 µM), for inactives: at the top dose activation, hits mostly activators | 350,000 compounds, 0.064% hits;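 also: potency is read from the fitted curve at half-maximal effect; 100% = response of the positive control SU9516; nearly all actives have a fitted effect of over 60% in size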
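alpha7betagal+/- myoblasts (passage 13, 250/well) treated 48 h at 37C with compounds at 1:260 dilution of DMSO stock. Lysed, then beta-galactosidase activity read as FDG fluorescence (ex 480/em 540) after 30 min, with pre-read for autofluorescence.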
RXFP1 antag: antagonists of human relaxin receptor RXFP1; Q9HBX9; HEK293-RXFP1, relaxin-stimulated cAMP HTRF, 30 min; hits give low values; activity change, negative = inhibition, % at 57.5 µM; 350,000 compounds, 0.59% hits; AID 1259400;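 active = activity change of -60% or lower, but not beyond a set lower limit; inconclusive = change between -60% and -40%, or beyond the set limit; inactive = change above -40%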; also: % is scaled to controls: 0 for no effect and ±100 for the full control effect
RXFP1 agonist: agonists of human relaxin receptor RXFP1 | 370,000 compounds, 0.3% hits | Potency, µM (series often up to 57.5 µM), without a hit: top-dose activation, actives largely listed as activators | AID 2676 | HEK293T-RXFP1 cAMP TR-FRET, 30 min; response scale: percent of porcine relaxin response, buffer zero | Q9HBX9; also: potency is read from the fitted curve at half-maximal effect; % is scaled to controls: 0 for no effect and ±100 for the full control effect; nearly all actives have a fitted effect of over 60% in size
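HEK293T cells stably expressing RXFP1 were pretreated with the PDE4 inhibitor Ro 20174, exposed to compounds for 30 min at 37C, lysed, and cAMP was read by TR-FRET. Data normalized to buffer (basal) and 29 nM porcine relaxin (100%).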
gsp ag: activates gsp, the McCune-Albright syndrome mutation; gsp mutant cells, cAMP HTRF, 30 min; Potency, µM (top dose mostly 76.9 µM), for the others: top-dose activation (cAMP increase), most hits filed as activators; 340,000 compounds, 0.13% hits; AID 624287; active = well fitted activation curve with a large enough effect; inconclusive = small, poorly fitted or top-dose-only effect, or another doubt; inactive = no such curve, though single readings can be large or run the other way; cell line not stated here;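 also: phosphodiesterase inhibitor Ro 20-1724 added with compounds to block cAMP breakdown; potency is read from the fitted curve at half-maximal effect; nearly all actives have a fitted effect of over 60% in size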
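Cells in DMEM/10% FBS with G418 were pretreated with compounds in DMSO plus […] (300 uM stock) for 30 min at 37C. cAMP was measured by HTRF (cAMP-d2 plus anti-cAMP antibody-K) after 30 min at room temperature.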
ASM inhibitor: human S-ASM enzyme inhibition; P17405; placental ASM, HMU-PC fluorogenic substrate, 60 min; Potency, µM (highest dose often 57.5 µM), for inactives: top-dose activity change, negative = inhibition, actives largely listed as inhibitors; 340,000 compounds, 0.006% hits; AID 504937; also: potency is read from the fitted curve at half-maximal effect
Target sequence (P17405 47-631 limits assumed): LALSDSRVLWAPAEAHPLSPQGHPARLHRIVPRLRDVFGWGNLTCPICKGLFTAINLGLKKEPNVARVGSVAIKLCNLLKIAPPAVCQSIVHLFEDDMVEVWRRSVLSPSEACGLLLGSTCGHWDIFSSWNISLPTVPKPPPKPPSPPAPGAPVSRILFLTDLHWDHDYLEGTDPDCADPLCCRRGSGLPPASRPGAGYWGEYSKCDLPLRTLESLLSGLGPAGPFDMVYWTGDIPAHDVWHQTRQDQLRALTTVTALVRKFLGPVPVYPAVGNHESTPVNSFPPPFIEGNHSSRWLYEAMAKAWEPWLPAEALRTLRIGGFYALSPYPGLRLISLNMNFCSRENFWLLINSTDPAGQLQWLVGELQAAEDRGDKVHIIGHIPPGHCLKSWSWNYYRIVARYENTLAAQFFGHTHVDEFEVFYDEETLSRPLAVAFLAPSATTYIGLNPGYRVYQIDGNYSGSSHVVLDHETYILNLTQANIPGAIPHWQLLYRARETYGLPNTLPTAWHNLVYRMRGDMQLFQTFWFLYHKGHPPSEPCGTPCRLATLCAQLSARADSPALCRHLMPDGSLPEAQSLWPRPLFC
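Human placenta-derived ASM enzyme was preincubated with compound for 10 minutes at room temperature, then given fluorogenic substrate HMU-PC0 (9 uM final) for 60 minutes at 37 °C; a pH 10 stop preceded fluorescence reading at Ex 386/Em 447 nm.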
* marks the source's active call; other numbers are inactive results; u = inconclusive; x = no result shown; [ ] = another dose, or the depositor's remark. Unless noted, calls follow the shape of the dose curve; as a rule, active = well fitted curve in the direction sought with a large enough effect; inconclusive = small, poorly fitted or top-dose-only effect, or another doubt; inactive = no such curve, though single readings can be large; an effect the other way counts as inactive or inconclusive.

SMILES	gsp antag	Integrin act MD	RXFP1 antag	RXFP1 agonist	gsp ag	ASM inhibitor
CCOc1ccc(C(=O)Nc2cccc(NC(=O)c3ccc(Cl)cc3Cl)c2)cc1	x	x	1.2	-1.2%	x	x
CCCCc1c(C)[nH]c(=S)[nH]c1=O	0.8%	0.4%	-6.4	-0.3%	u	1.5%
CCCCOC(=O)CCCCCCCCC(=O)OCCCC	x	x	-18.4	x	x	x
O=C(c1cc(-c2ccncc2)nc2ccc(Br)cc12)N1CCN(Cc2ccc3c(c2)OCO3)CC1	28.2µM*	-19.3%	-13.1	0.2%	18.7%[15.4 µM]	0.0%
O=C(NCCN1CCOCC1)c1c(O)nc2ccccn2c1=O	3.0%	27.6%	-90.7*	17.2%	15.4%	-0.4%
CC(=O)C1=C(c2ccc(Cl)c(Cl)c2)N(C(C)=O)n2c(C)nnc2S1	x	x	-84.4*	5.1%	x	x
Cc1ccc(CNC(=O)C2CCCN(c3nnc(-n4c(C)ccc4C)s3)C2)cc1 (centres undefined)	x	x	-1.6	20.6%	x	x
CC(/C=N/NC(=O)c1cc(-c2ccc(C)o2)[nH]n1)=C\c1ccccc1	1.8%	-3.1%	-16.2	1.3%	6.0%	-1.5%
COc1ccc(OC(C)C(=O)NCc2nc(-c3ccc(Cl)cc3)no2)cc1 (centres undefined)	x	x	-12.4	0.8%	x	x
Cc1ccc(Cl)cc1-n1ncc2c(N3CCN(Cc4ccccc4)CC3)ncnc21	x	x	-81.5*	2.9%	x	x
O=C1C(C=Nc2ccccc2O)=C(O)c2ccccc21	-2.5%	-22.4%	1.8	1.2%	4.3%	u
O=C1c2ccccc2C(=O)N1CCCCc1cn(C[C@H]2CC[C@@H]([C@@H]3CC[C@H](Cn4cc(CCCCN5C(=O)c6ccccc6C5=O)nn4)O3)O2)nn1	31.6µM*	-20.5%	x	x	x	-0.5%
CC(NC(CCc1ccccc1)C(=O)O)C(=O)N1C(=O)N(C)CC1C(=O)O (centres undefined)	x	x	6.7	x	x	x
O=C(CSc1nnc(-c2ccncc2)n1Cc1ccco1)Nc1nc(-c2ccccc2)cs1	35.5µM*	-10.0%	-15.9	0.6%	-6.5%	1.7%
CC1CCCCN1CCCOC(=O)c1ccc(OC2CCCCC2)cc1 (centres undefined)	x	x	-16.9	x	x	x
Cc1cc(Cl)ccc1OCC(=O)N(Cc1ccco1)Cc1ccccc1F	x	x	-61.1*	-0.4%	x	x
COc1ccc(CC(CC(=O)O)C(=O)Nc2ccc(Cl)c(Cl)c2)cc1 (centres undefined)	17.8µM*	u	2.2	2.8%	4.0%	-3.1%
CC(=O)N(CC(O)CO)c1c(I)c(C(=O)NCCO)c(I)c(C(=O)NCC(O)CO)c1I (centres undefined)	x	x	-8.6	x	x	x
O=C(c1ccc(Oc2ccccc2)cc1)C1CCCN(C(=O)c2cnccn2)C1 (centres undefined)	-15.8%	-45.1%	-12.9	-1.1%	1.9%[15.4 µM]	3.2%
COc1ccc(OCC(=O)NC(=S)Nc2ccc3c4c(cccc24)CC3)cc1	16.1%	11.2%	12.8	20µM*	u	-6.5%
COc1cc(/C=N/NC(=O)c2ccncc2)ccc1OCC(=O)Nc1ccccc1	-15.9%	18.3%	-73.5*	-2.2%	-0.7%	1.7%
COc1ccc(CCNC(=O)c2ccc3c(c2)N(Cc2ccc(F)cc2)CCS3)c(OC)c1	-15.3%	-37.3%	25.6	20.5%	7.08µM*	250.9%
Cc1ccc(-c2c(C)n3c4c(=O)n(C)c(=O)n(C)c4nc3n2CCCO)cc1	x	x	x	29.9%	x	x
CN(CC(=O)Nc1ccc(Cl)cc1)C(=O)CN1C(=O)C2CCCCC2C1=O (centres undefined)	x	-1.5%	1.5	x	-33.3%	x
CCCCOC(=O)C1=C(C)N(C)C(=O)NC1c1cc2c(cc1Br)OCO2 (centres undefined)	x	0.6%	1.0	x	-21.6%	x
CC1CCCCN1CC(=O)Nc1ccccc1Sc1ccccc1 (centres undefined)	-3.0%	-17.8%	-20.5	1.8%	20.5%	2.5%
Cn1cc(C(=O)C(=O)NC2CC2)c2ccccc21	-0.2%	-13.8%	-2.8	x	-3.5%[15.4 µM]	5.2%
Cc1cc(C(=O)OCC(=O)c2ccc(Br)s2)c(C)o1	x	x	x	15.2%	x	x
